Source: PubChem BioAssay (NCI)
The panel holds about 83,000 compounds, 20% with a hit somewhere; the sample as a whole holds those more often.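 Step 1: grow cells in 96-well plates. Step 2: add test compound at a single concentration. Step 3: incubate 48 h. Step 4: record percent growth.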 Calls of active or inactive are those of the source. Rule for the calls: active = growth percent below 10; inactive = the rest.

Assays:
Test in all cases: NCI-60 one-dose screen, 48 h (100 = growth as untreated, 0 = no growth, -100 = all killed)
Settings in all cases: 10 µM unless noted
NCI-H23 lung = system: NCI-H23 lung
NCI-H226 lung = system: NCI-H226 lung
NCI-H322M lung = system: NCI-H322M lung
HOP-62 NSCLC = system: HOP-62 NSCLC
NCI-H460 lung = system: NCI-H460 lung
HOP-92 NSCLC = system: HOP-92 NSCLC
NCI-H522 lung = system: NCI-H522 lung
786-0 renal = system: 786-0 renal
COLO 205 colon = system: COLO 205 colon
A549/ATCC NSCLC = system: A549/ATCC NSCLC

Measured: growth

O=c1ccc2nc(-c3ccccc3)nn(-c3ccccn3)c-2c1
active: NCI-H522 lung -59.7% | COLO 205 colon -68.8%
inactive: NCI-H23 lung 90.8% | NCI-H226 lung 91.9% | NCI-H322M lung 102% | HOP-62 NSCLC 95.9% | NCI-H460 lung 106% | HOP-92 NSCLC 55.8% | 786-0 renal 63.5%

CN(C)CC1C(=O)O[C@H]2[C@H]1CC/C(COC(=O)NCc1ccc(Cn3c(=O)sn(CCCI)c3=O)cc1)=C\CC[C@@]1(C)O[C@@H]21 (some centres undefined)
inactive: NCI-H23 lung 55.3% | NCI-H322M lung 95.1% | HOP-62 NSCLC 83.8% | NCI-H460 lung 100%
active: NCI-H226 lung -27.4% | HOP-92 NSCLC -87.2% | NCI-H522 lung -84.3% | 786-0 renal -73.2% | COLO 205 colon -63%

COc1cccc(/C=C/C(=O)/C=C(/C=C/c2cccc(OC)c2OC)OB(F)F)c1OC
inactive: NCI-H23 lung 44.2% | NCI-H226 lung 107% | NCI-H322M lung 92.5% | HOP-62 NSCLC 80.3% | NCI-H460 lung 90.7% | HOP-92 NSCLC 103% | NCI-H522 lung 17.4% | 786-0 renal 45.1% | COLO 205 colon 32.9%

COC(=O)[C@H](C)NC(=O)[C@@H]1CCCN1C(=O)CNC(=O)[C@H](C)N
inactive: NCI-H23 lung 105% | NCI-H226 lung 101% | NCI-H322M lung 96.5% | HOP-62 NSCLC 114% | NCI-H460 lung 106% | HOP-92 NSCLC 89% | NCI-H522 lung 96.2% | A549/ATCC NSCLC 106% | 786-0 renal 98% | COLO 205 colon 104%

Cc1csc(Nc2nc(-c3cccc(Cl)c3)nc(C(Cl)(Cl)Cl)n2)n1
inactive: NCI-H23 lung 79% | NCI-H226 lung 95.6% | HOP-62 NSCLC 20.3% | HOP-92 NSCLC 32.7% | NCI-H522 lung 83.6% | 786-0 renal 59.5%
active: NCI-H322M lung -23.1% | NCI-H460 lung 9.9% | COLO 205 colon -38.6%

CCC(C)C(N)C(=O)NC(CC(C)C)C(=O)N1CCCC1C(=O)NC(Cc1c[nH]c2ccccc12)C(=O)NC(CCCCN)C(=O)NC(Cc1c[nH]c2ccccc12)C(=O)N1CCCC1C(=O)NC(Cc1c[nH]c2ccccc12)C(=O)NC(Cc1c[nH]c2ccccc12)C(=O)N1CCCC1C(=O)NC(Cc1c[nH]c2ccccc12)C(=O)NC(CCCNC(=N)N)C(=O)NC(CCCNC(=N)N)C(N)=O (centres undefined)
inactive: NCI-H23 lung 104% | NCI-H226 lung 112% | NCI-H322M lung 100% | HOP-62 NSCLC 103% | NCI-H460 lung 107% | HOP-92 NSCLC 86.2% | NCI-H522 lung 97.7% | 786-0 renal 102% | COLO 205 colon 97.2%

COc1c(O[C@@H]2OC(CO)[C@H](O)[C@H](O)C2O)cc2oc3cc(O)c(CC=C(C)C)c(O)c3c(=O)c2c1CC=C(C)C (some centres undefined)
inactive: NCI-H23 lung 93.5% | NCI-H226 lung 86.6% | NCI-H322M lung 103% | HOP-62 NSCLC 79% | NCI-H460 lung 101% | HOP-92 NSCLC 81.1% | NCI-H522 lung 64.6% | 786-0 renal 106% | COLO 205 colon 96.3%

COc1ccc2c(c1)c(-c1nc(-c3cn(C)c4ccncc34)cs1)cn2C
active: NCI-H460 lung -64.5%
inactive: NCI-H23 lung 92.2% | NCI-H226 lung 113% | NCI-H322M lung 95.7% | HOP-62 NSCLC 94.7% | HOP-92 NSCLC 81.8% | NCI-H522 lung 87.3% | 786-0 renal 84.8% | COLO 205 colon 92.6%

O=c1c(/C=C/c2c(O)ccc3ccccc23)nnc2sc(-c3cccc([N+](=O)[O-])c3)nn12
inactive: NCI-H23 lung 61.6% | NCI-H226 lung 64.2% | NCI-H322M lung 41.1% | HOP-62 NSCLC 31% | NCI-H460 lung 26.5% | HOP-92 NSCLC 65.7% | NCI-H522 lung 86.3% | 786-0 renal 57% | COLO 205 colon 84.4%

CS(=O)(=O)Nc1cc(-c2ccc3ncnc(Nc4cccc(Cl)c4)c3c2)cnc1Cl
inactive: NCI-H226 lung 11.8%
active: NCI-H23 lung 6.5% | NCI-H322M lung 1.07% | HOP-62 NSCLC 3.9% | NCI-H460 lung 7.81% | HOP-92 NSCLC -22.5% | NCI-H522 lung 2.07% | 786-0 renal 5.7% | COLO 205 colon -49.4%

CO[C@H]1CC(c2ccc[nH]2)=N[C@]12O[C@@H](C)C[C@@H]1CCCCCCCc3ccc([nH]3)[C@H]12
inactive: NCI-H23 lung 28.1% | NCI-H226 lung 29.3% | NCI-H322M lung 37.8% | HOP-62 NSCLC 14.8% | NCI-H460 lung 17% | HOP-92 NSCLC 10.3% | NCI-H522 lung 20.8% | 786-0 renal 11.7%
active: COLO 205 colon 7.52%

Cc1ccc(C(=O)Nc2ccc(CN3CCN(C)CC3)c(C(F)(F)F)c2)cc1C#Cc1cnc(N)c2ccccc12
inactive: NCI-H226 lung 21.6% | NCI-H322M lung 17% | HOP-62 NSCLC 15%
active: NCI-H23 lung -46% | NCI-H460 lung -86.8% | HOP-92 NSCLC -14.8% | NCI-H522 lung -44.3% | 786-0 renal -77.4% | COLO 205 colon -66.3%

Oc1ccc(C(c2ccc(O)cc2)c2ccc(Cl)cn2)cc1
inactive: HOP-62 NSCLC 61.9% | NCI-H460 lung 103% | NCI-H522 lung 57.6% | 786-0 renal 86.8%
active: NCI-H23 lung -4.57% | NCI-H226 lung -31% | NCI-H322M lung -18.9% | HOP-92 NSCLC -8.51% | COLO 205 colon 4.91%

COc1ccc(NC(=O)CSc2oc(-c3ccccc3)nc2S(=O)(=O)c2ccc(Cl)cc2)c(OC)c1
active: NCI-H226 lung 1.45%
inactive: NCI-H23 lung 73% | NCI-H322M lung 83% | HOP-62 NSCLC 51% | NCI-H460 lung 44.7% | HOP-92 NSCLC 39.6% | NCI-H522 lung 41.4% | 786-0 renal 35.7% | COLO 205 colon 82.4%

COc1cc(OCc2cccc(-c3ccc4c(c3)OCCO4)c2C)cc(OC)c1C=O
inactive: NCI-H23 lung 52.4% | NCI-H226 lung 32.6% | NCI-H322M lung 85.3% | HOP-62 NSCLC 73.4% | NCI-H460 lung 72.2% | HOP-92 NSCLC 79.5% | NCI-H522 lung 42.7% | 786-0 renal 67.1% | COLO 205 colon 40.8%

CC1=NN(c2cccc(Cl)c2)C(=O)/C1=C\C=C\c1ccccc1
active: NCI-H226 lung 3.87% | COLO 205 colon 4.77%
inactive: NCI-H23 lung 26.3% | NCI-H322M lung 112% | HOP-62 NSCLC 22.3% | NCI-H460 lung 101% | HOP-92 NSCLC 101% | NCI-H522 lung 34.4% | 786-0 renal 35.5%

NS(=O)(=O)Oc1cccc(-c2nc3sccn3c2-c2ccccc2)c1
inactive: NCI-H23 lung 76.2% | NCI-H226 lung 85.4% | NCI-H322M lung 89.7% | HOP-62 NSCLC 50.2% | NCI-H460 lung 38.9% | HOP-92 NSCLC 45.8% | NCI-H522 lung 61.5% | A549/ATCC NSCLC 52.6% | 786-0 renal 65.5% | COLO 205 colon 69.7%

CCOC(=O)CCC(=O)P(=O)(O)O
inactive: NCI-H23 lung 116% | NCI-H226 lung 110% | NCI-H322M lung 103% | HOP-62 NSCLC 97.8% | NCI-H460 lung 113% | HOP-92 NSCLC 38.9% | NCI-H522 lung 84.7% | 786-0 renal 98.6% | COLO 205 colon 93.9%

C#CCOc1cccc(Nc2c(Cl)c(CCl)nc3ccc(Oc4ccccc4)cc23)c1
inactive: NCI-H23 lung 64.2% | NCI-H226 lung 72.3% | NCI-H322M lung 83.7% | HOP-62 NSCLC 93.1% | NCI-H460 lung 96.2% | HOP-92 NSCLC 64.2% | 786-0 renal 17.7% | COLO 205 colon 83.2%
active: NCI-H522 lung -6.45%

CC(C)=CC(=O)C1C(=O)c2ccccc2C1=O
inactive: NCI-H23 lung 96.4% | NCI-H226 lung 97.9% | NCI-H322M lung 92.1% | HOP-62 NSCLC 102% | NCI-H460 lung 102% | HOP-92 NSCLC 88.5% | NCI-H522 lung 87.2% | 786-0 renal 105% | COLO 205 colon 115%

CCOC(=O)CC1C(CNC(=O)NC)OC(n2cnc3c(NC(=O)Nc4ccccc4)ncnc32)C1O[Si](C)(C)C(C)(C)C (centres undefined)
inactive: NCI-H23 lung 91.7% | NCI-H322M lung 90.5% | HOP-62 NSCLC 78.9% | NCI-H460 lung 47.6% | HOP-92 NSCLC 63.1% | NCI-H522 lung 80.2% | A549/ATCC NSCLC 22.4% | 786-0 renal 76.1% | COLO 205 colon 43%

O=C(/C=C\c1ccc(O)c(O)c1)c1ccccc1O
inactive: NCI-H23 lung 86.5% | NCI-H322M lung 79.7% | HOP-62 NSCLC 98.7% | NCI-H460 lung 61.5% | HOP-92 NSCLC 55.6% | A549/ATCC NSCLC 55.7% | 786-0 renal 100% | COLO 205 colon 80.6%
active: NCI-H522 lung -61.3%

O=C(Nc1ncc(Cc2ccccc2)s1)c1ccc2c(c1)OCCO2
inactive: NCI-H23 lung 30.8% | NCI-H322M lung 50.1% | HOP-62 NSCLC 25.5% | HOP-92 NSCLC 57.8% | A549/ATCC NSCLC 16.6% | 786-0 renal 33.1%
active: NCI-H460 lung 5.11% | NCI-H522 lung -3.58% | COLO 205 colon -13.3%
